High-throughput results: PubChem, National Center for Advancing Translational Sciences (NCATS)
Pf growth 48h: inhibits P. falciparum growth in the first generation, 48 h. P. falciparum luciferase growth in erythrocytes, 48 h. Potency, µM (titrated, usually from 28.7 µM), for the others: top-dose activity change, negative = inhibition, hits mostly inhibitors. hit rate 5.9% among 310,000; further: potency means the concentration at half of the fitted maximal effect; on the % scale 0 is the no-effect control and ±100 the full control effect
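Cell-based growth assay: transgenic P. falciparum expressing firefly luciferase, cultured in red cells within RPMI 1640 containing 0.5% w/v Albumax, 24 mM bicarbonate and gentamycin. A drop in luciferase activity indicates inhibition.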
HCMV inh: human cytomegalovirus inhibition | HFF cells, HCMV-luciferase reporter, 72 h; active compounds read low | hit rate 4.5% among 410,000 | activity change, negative = inhibition, % at 57.5 µM; in the data active means activity change below about -60%; inconclusive means no clear call, values can overlap the other calls; inactive means above about -39%; further: on the % scale 0 is the no-effect control and ±100 the full control effect
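Two compound doses tested in HFFs infected with HCMV-luciferase, MOI 1 PFU/cell, 72 h at 37C. Lysate luminescence read with OneGlo; data normalized against buffer-only and 10uM Salinomycin inhibitor controls.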
Pf growth 96h: P. falciparum growth inhibition at 96 hours | Potency, µM (titrated, usually from 28.7 µM), for the others: at the top dose activity change, negative = inhibition, actives largely listed as inhibitors | hit rate 6.9% among 320,000 | AID 504834 | P. falciparum luciferase reporter growth, 96 h; further: potency means the concentration at half of the fitted maximal effect; on the % scale 0 is the no-effect control and ±100 the full control effect
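Plates of compound plus infected erythrocytes (2% hematocrit, 0.05% parasitemia final) incubate 96 hours, 37 C, 5% CO2. Detection reagent added; reduced luminescence from the parasites' luciferase reporter flags inhibition.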
CHX counter: affects cycloheximide protein synthesis inhibition readout, counter-screen. cell reporter, cycloheximide protein synthesis inhibition counterscreen. max response, %. hit rate 12% among 300,000. AID 2314; in the data active means max response mostly above about 13%, no sharp cut-off; inactive means mostly below about 14%; further: read at 38.3 µM for the half of the compounds with a filed dose; 0% is about no effect
Shiga inhibitor: Shiga toxin inhibition. Vero cells, Shiga toxin protein synthesis inhibition reporter. inhibition, % at 38.7 µM. hit rate 9.2% among 290,000. AID 2315; in the data active means inhibition mostly above about 28%, no sharp cut-off; inactive means mostly below about 43%; further: 0% is about no effect
An asterisk follows results filed as active; i = inactive; u = inconclusive; x = no result given; [ ] = remark or other dose. Hits are enriched below; roughly 20% of the tested compounds scored in any of these assays. Unless noted, the call rests on the fitted dose curve; in most records, active means well fitted inhibition curve with a large enough effect; inconclusive means small, poorly fitted or top-dose-only effect, or another doubt; inactive means no such curve, though single readings can be large or run the other way.

SMILES | Pf growth 48h | HCMV inh | Pf growth 96h | CHX counter | Shiga inhibitor
Cc1cc(C)n2nc(SCc3nnc(SCCCCl)o3)nc2n1 | u | -20.4 | u | 1.9 | -16.4
CC(C)C(=O)NNC(=O)CC(=O)Nc1ccccc1C(=O)O | 6.2% | -10.0 | -37.3% | -1.5 | -12.1
Cc1nn(Cc2ccccc2)c(C)c1C(=O)OCC(=O)c1cc(C)n(C2CC2)c1C | 14.7µM* | u | x | 4.0 | 10.8
O=C(NCc1ccc(Cl)cc1)C1CCCN(c2ncnc3onc(-c4ccc(F)cc4)c23)C1 (stereo unspecified) | x | 7.9 | x | x | x
Cc1ccc(NC(=O)c2cc3c([nH]c2=O)CC(C)(C)CC3=O)c(C)c1 | x | 30.0 | x | x | x
O=C(CSc1nnc(Cn2nnc3ccccc32)o1)N(Cc1ccc(Cl)cc1)c1ccccc1 | 10.4µM* | -2.2 | x | -1.7 | -13.9
COc1ccccc1N(CC(=O)NCCSCc1ccccc1)S(=O)(=O)c1ccccc1 | x | -73* | x | x | x
CN1CC[C@@H]2C(=O)N3CCc4ccc(Br)cc4[C@@H]3C[C@@H]21 | x | 1.7 | x | x | x
COc1ccccc1OCC(=O)N/N=C/c1c(O)ccc2ccccc12 | 2.62µM* | -109.1* | u | 9.6 | -23.8
O=C(CSc1ncn[nH]1)Nc1nnc(-c2ccccc2)s1 | x | x | 17.3% | 66.8* | 91.3*
N/C(=N\OC(=O)/C=C/c1ccccc1Cl)c1ccncc1 | 327.8% | 71.3 | -8.3% | 66.5* | 137.4*
Cc1cc(NC(=O)CC2CCCC2)ccc1Br | 84.7% | 18.4 | 82.9% | 26.3* | 62.5*
CCCC(=O)N1CCCC(c2cc(C(=O)NCc3cccnc3)no2)C1 (stereo unspecified) | x | -14.1 | x | x | x
CC(=O)/C=C/c1ccc2ccccc2n1 | u | -83.7* | u | 22.4* | 27.6
CC1=C(c2ccc(C)c(C)c2)S(=O)(=O)N=C1N1CCC(C(=O)NC(C)Cc2ccco2)CC1 (stereo unspecified) | x | -6.5 | x | x | x
COc1ccc(/C=N/n2c(N)c(S(=O)(=O)c3cccs3)c3nc4ccccc4nc32)cc1OC | 2.94µM* | -88.0* | x | -2.5 | -16.0
C/C(=N\Nc1ncc(Cl)cc1Cl)c1ccc(N2CCOCC2)cc1 | 24.4% | -30.6 | 21.4% | 38.3* | 85.0*
COc1cc(OC)c(NC(=O)c2cc3ccccc3cc2O)cc1Cl | x | -80.6* | x | x | x
C[C@@H]1CN([C@H](C)CO)S(=O)(=O)c2ccc(-c3ccc(C(=O)N(C)C)cc3)cc2O[C@H]1CN(C)C(=O)Cc1ccccn1 | x | 15.7 | x | x | x
CCCN(CCC)S(=O)(=O)c1ccc(C(=O)Nc2nnc(-c3cccc(OC)c3)o2)cc1 | u | u | 4.1% | -5.0 | -10.1
O=C(NC1CCCCCCC1)c1ccc2c(c1)N(Cc1ccc(F)cc1)C(=O)CS2=O (stereo unspecified) | 11.7µM* | -0.3 | u | 1.2 | -11.9
COc1ccc(N(CC(=O)NCCc2ccc(S(N)(=O)=O)cc2)S(=O)(=O)c2c(C)noc2C)cc1 | -20.7% | -29.4 | u | 0.9 | 3.2
COc1ccc(S(=O)(=O)N2CCOCC2)cc1NC(=O)c1sccc1C | u | -3.0 | u | x | x
O=C(NC1CCCCC1)c1ccc2c(c1)OCO2 | 156.3% | 96.3 | 1.6% | 25.5* | 84.4*
CCOc1ccc(-n2c(=O)c3c(C)c(C)sc3n(CC(=O)NCCc3ccccc3)c2=O)cc1 | x | 6.1 | x | x | x
SMILES | Pf growth 48h | HCMV inh | Pf growth 96h | CHX counter | Shiga inhibitor
O=C(c1ccc(CS(=O)c2cccc(Cl)c2)o1)N1CCOCC1 (stereo unspecified) | 18.4% | 31.8 | u | -12.1 | -5.6
COc1cc2c(cc1OC)C1OC(c3ccsc3)(C2)Oc2cc(C)oc(=O)c21 (stereo unspecified) | u | x | 1.69µM* | -1.2 | i
COCCNc1nc(Nc2ccc(F)cc2)c2sccc2n1 | x | -14.6 | x | x | x
CCC(C)(C)C1CCC2(CC1)NC(=O)N(CC(=O)N1CCN(S(=O)(=O)c3cc(C)ccc3C)CC1)C2=O (stereo unspecified) | 6.9% | -26.5 | 16.5% | -2.2 | -11.5
CCCC(=O)NC(Nc1ccccc1F)C(Cl)(Cl)Cl (stereo unspecified) | u | x | u | 9.3 | -5.8
CCOc1ccc(C(=O)COC(=O)c2cc(=O)[nH]c3ccccc23)cc1 | 13.4% | 20.4 | -7.8% | x | x
O=C(Cc1ccccc1)Nc1nnc(-c2ccco2)s1 | 34.6% | 23.8 | u | 33.8* | 135.5*
O=C(NCCSc1ccc(Br)cc1)c1ccc2nc[nH]c2c1 | 13.5% | 25.3 | -11.8% | 21.0* | 16.3
CCOC(=O)C1=C(CSc2nc3ccccc3s2)NC(=O)NC1c1ccc(OC)cc1 (stereo unspecified) | -16.4% | -60.0* | u | 2.3 | -13.8
COc1ccc(-c2csc(N(C)C(=O)c3ccco3)n2)cc1 | 97.7% | 13.1 | -5.8% | 36.9* | x
C=CCn1c(COc2cccc(C)c2)nnc1SC(C)C(=O)NC1CC1 (stereo unspecified) | u | -28.2 | 13.1µM* | x | x
CCCC(=O)N1CCN(c2ccc(NC(=O)c3cc4ccccc4o3)cc2Cl)CC1 | 1.47µM* | -102.5* | 7.0% | 13.4 | 10.8
Cc1ccc(-n2nnnc2CNC(=O)c2ccccc2S(C)(=O)=O)cc1C | x | -25.5 | x | x | x
O=C(NC(=S)Nc1ccccc1N1CCOCC1)c1ccco1 | 1.7% | -16.8 | 37.0% | 0.9 | -2.8
O=C(O)COCC(=O)NCc1csc2ccccc12 | 33.6% | 18.5 | 30.8% | 14.3 | -11.8
COc1ccccc1C(=O)N/N=C(\C)CC(=O)Nc1ccc(Nc2ccccc2)cc1 | u | 45.1 | -17.2% | 11.8 | 25.0
Brc1cccc(OCCCNC2CCCC2)c1 | u | 21.5 | 11.7µM* | -3.1 | -5.4
Clc1ccc(-c2csc(N3CCCCCC3)n2)cc1 | 108.1% | 12.2 | u | 21.8* | 57.3
COc1cccc(CNC(=O)CC2C(=O)NCCN2CCCc2ccccc2)c1 (stereo unspecified) | u | 38.8 | 9.28µM* | -0.3 | 25.7
O=S1(=O)C2CC3C=CC2(O3)C(OCc2ccc(Cl)c(Cl)c2)C(Cc2ccccc2)N1Cc1ccc(Cl)c(Cl)c1 (stereo unspecified) | x | x | x | -1.7 | 1.6
COC(=O)C(=Nc1ccccc1)/C(C(=O)C(=O)N(C)c1ccccc1)=C(\O)c1ccccc1 | 34.4% | 69.8 | 86.6% | 44.2* | 119.5*
O=c1[nH]c2ccccc2nc1Cc1ccc(Cl)cc1 | 5.0% | 15.1 | 4.5% | 24.3 | -4.2
Cc1ccc(C(=O)Nc2nc(COc3ccccc3)cs2)s1 | 6.8% | -74.9* | -15.9% | 31.5* | 82.3*
CNS(=O)(=O)c1cccc(C(=O)OCC(=O)NCc2ccccc2)c1 | x | -4.0 | 0.0% | -0.4 | -17.7
Cc1ccc2ncc3c(-c4ccccc4)nn(CC(=O)NC4CCCCC4)c3c2c1 | x | 9.9 | x | x | x
SMILES | Pf growth 48h | HCMV inh | Pf growth 96h | CHX counter | Shiga inhibitor
Cc1cc(C)c(NC(=O)CCCCCNC2CCCCC2)c(C)c1 | 4.0% | -10.2 | 13.1µM* | -2.9 | -3.7
CCCCCCSc1ccc([C@H]2N[C@@](C)(C(=O)OC)[C@H]3C(=O)N(C)C(=O)[C@@H]23)cc1 | 14.7µM* | 8.6 | u | x | x
CC1(C)CC(=O)c2c(nc(SCC(=O)Nc3nsc(-c4ccccc4)n3)c(C#N)c2-c2ccccc2)C1 | u | -0.8 | 14.7µM* | 2.3 | 15.1
CCOc1ccccc1/C=N/NC(=O)c1cccc(Cl)c1 | 34.8% | 9.7 | 18.1% | 2.4 | 57.3*
CCOC(=O)COn1c(=O)c(-c2ccc(F)cc2)[n+]([O-])c2ccccc21 | 26.8% | -6.1 | 12.4% | -4.1 | -1.0
Cn1cnnc1SC(C(=O)Nc1cc(Cl)cc(Cl)c1)c1ccccc1 (stereo unspecified) | -16.0% | 73.5 | -4.0% | 6.8 | 9.4
Cc1ccc(NC(=O)Cc2cccs2)cc1Cl | 30.6% | -3.6 | u | 38.4* | 49.7*
